Screening data (PubChem BioAssay)
Only a selection was taken, and hits are over-represented in it overall.
Pf Dd2 inh = qHTS Primary assay for Inhibitors of Plasmodium falciparum Dd2 growth in vitro; P. falciparum Dd2 growth, SYBR Green, 72 h; Potency, µM (top dose mostly 28.9 µM), inactives show at the top dose activity, negative = inhibition, usual class: inhibitors; AID 1347417, 2020; 120,000 compounds, 4.3% hits; active = well fitted inhibition curve with a large enough effect;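 note: plate controls were DMSO vehicle for no effect and reference drug for full effect; nearly all actives have a fitted effect of over 65% in size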
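Infected erythrocytes (Dd2, 0.3% parasitemia, 2.5% hematocrit final) are added to compound in RPMI-1640/Albumax II medium, grown 72 h at 37C in low oxygen, then lysed with saponin/Triton-X containing SYBR Green and read by fluorescence.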
* marks the source's active call; other numbers are inactive results; i = inactive; [ ] = another dose, or the depositor's remark. Potency is the fitted concentration of half-maximal effect.

SMILES | Pf Dd2 inh
CN(C)c1nc2c(c(=O)[nH]1)CCN(Cc1cc(F)cc(F)c1)CC2 | -11%[5.79 µM]
CNC(=O)C(C)(C)N1CCC[C@H]1C(=O)N1CCCCC1 | -19%[44.1 µM]
CN1CCOC[C@H]1c1ncc(-c2cccc(F)c2)[nH]1 | 0%[44.1 µM]
O=C1C[C@H]2CC[C@@H](CN1CC(=O)N(Cc1c(F)cccc1Cl)C1CC1)N2 | 4%
CS(=O)(=O)c1ccc(OCC2(CNC(=O)Nc3cccnc3)C[C@@H](O)[C@@H](O)C2)cc1 (stereo partly drawn) | -12%
CCNC(=O)CN1CCCC(CNC(=O)c2cccc(C(F)(F)F)c2)C1 (stereo not drawn) | -19%
CC(C)CNc1ccc2c(n1)C(C)(C(=O)Nc1ccncc1)CN(Cc1ccccc1)C2 (stereo not drawn) | 2.2µM*
CO[C@H]1[C@H](NC(=O)CCc2cccnc2)c2ccccc2C12CCNCC2 | -26%
Cc1c(CN2C[C@@H](CO)[C@H](NC(=O)c3ccccc3)C2)cnn1C | 4%
Cc1cc(C)cc(C(=O)Nc2cccc(-c3nnc4n3CCCC4)c2)c1 | 3.2µM*
CC(C)c1ccc(-c2noc(SCC(=O)N(C)c3ccc(F)cc3)n2)cc1 | 0.79µM*
COc1cccc(CNC(=O)C2Cn3cccc3C(=O)N2)c1OC (stereo not drawn) | i
CCOc1ccccc1CNC(=O)c1ccc(Cn2c(SCc3ccccc3)nc3cccnc32)cc1 | 11µM*
COc1ccc(-c2nc(C)nc3c2CCN(CCC(C)C)CC3)cc1 | -15%
O=C1CCC2(CCN(c3nc4ccccc4s3)CC2)CN1Cc1cccnc1 | -23%
O=C(N1C[C@H](CO)C[C@H](CN2CCCC2)C1)C1(Cn2cccn2)CC1 | -2%
O=C(NCCCN1CCCCC1)c1ccc2c(c1)sc1nc(-c3ccc(F)cc3)cn12 | 2.8µM*
COc1ccccc1-c1noc(-c2nc(-c3ccncc3)no2)n1 | -8%
O=C(c1ccccc1Cl)N1CCC(N2CCCNC2=O)CC1 | 10%[44.1 µM]
COc1ccc(NC(=O)c2sc3nc(C)c(C(=O)Nc4ccc(C)cc4C)c(-c4sccc4C)c3c2N)cc1 | 3.2µM*
Cc1ccc(-c2nnc(C3CN(C(=O)c4n[nH]c5ccccc45)CC34CCOCC4)o2)cc1 (stereo not drawn) | 8.9µM*
COCC(=O)NC[C@@H]1CC[C@H]2C[C@@H]1C2(C)C | -4%[44.1 µM]
Cc1ccc(NS(=O)(=O)c2cc(Br)cc3c2N(C(=O)C2CC2)CC3)cc1C | -24%
O=C1CC(c2noc(-c3cc(F)ccc3F)n2)CN1c1ccc(Cl)cc1 (stereo not drawn) | 32%
Cc1cccc(NC(=O)COc2ccc3oc4c(c3c2)CCCC4)c1 | 33%
SMILES | Pf Dd2 inh
c1ccc(-c2nc(-c3ccncc3)no2)c(OC2CCNC2)c1 (stereo not drawn) | 13µM*
O=C(NCc1nc(-c2cccc(F)c2)c(-c2ccccn2)[nH]1)C1CCOC1 (stereo not drawn) | -12%
CN(Cc1ccccc1)Cc1cn([C@H]2CO[C@H]3[C@@H]2OC[C@@H]3NCC2CCCCC2)nn1 | -30%[44.1 µM]
O=C(NC1CCCN(c2cc(-c3ccccc3)[nH]n2)C1)c1ccc2[nH]ccc2c1 (stereo not drawn) | -5%
CN1CCC(NC(=O)c2ccc3c(c2)n(Cc2ccc(F)cc2)c(=O)c2ccnn23)CC1 | 2.5µM*
CCOc1cc(=O)n2c(c1C(=O)Nc1cc(F)ccc1C)CCCC2 | 20%
COCC1CN(C(C)=O)CC12CCN(S(=O)(=O)c1ccc(C#N)cc1)CC2 (stereo not drawn) | i
COc1ccc(NC(=O)Cn2c(=O)c(-c3noc(C)n3)c3n(c2=O)CCCC3)cc1OC | i
CN1CCN(c2cc(=O)c3ccnc(-c4ccc(Cl)cc4)c3o2)CC1 | i
CC1=Nc2cc(C(=O)NC3CCCC3)ccc2Sc2ccc(Br)cc21 | 7.9µM*
CCOC(=O)C1(Cc2ccccc2C)CCCN(C(=O)c2csc(C)n2)C1 (stereo not drawn) | -3%
COc1ccc(CN2CCN3C(=O)N(Cc4ccccc4)C[C@H]3C2)cc1 | i
O=S(=O)(c1cccs1)N1CCOC(Cc2cccc(F)c2)C1 (stereo not drawn) | i
c1ccc(CC2=NOC3(CCN(CC4CCCCC4)CC3)C2)cc1 | 3.5µM*
N#Cc1ccc(C(=O)Nc2ccc([C@@H](O)[C@H]3COCC(=O)N3Cc3ccc(F)cc3)cc2)cc1 | 10µM*
Cn1cccc1CN1CCC2(Cc3ccccc3CNC2=O)C1 (stereo not drawn) | -24%
Cc1ccc(S(=O)(=O)N(CC(=O)NCCSc2ccc(Cl)cc2)c2cccc(Cl)c2)cc1 | i
COc1ccccc1N1CCN(S(=O)(=O)c2cc(-c3cc(C)no3)ccc2C)CC1 | -4%
C[C@@H]1C(=O)O[C@H]2[C@H]1CC[C@@]1(C)Cc3sc(NS(=O)(=O)c4ccc(F)cc4)nc3[C@@H](C)[C@H]21 | i
CCCN(CCC)CCCNC(=O)c1cc2c(=O)n(C)c3ccccc3c2s1 | 10µM*
Cc1ccc(CN2CCCCCCN(C)C(=O)[C@@H]3CCC[C@@H]32)s1 | 6.3µM*
COc1cc2c(cc1OC)C(CNC(=O)c1cccs1)N(C(=O)Nc1ccc(C)cc1)CC2 (stereo not drawn) | -3%
COc1ccc(-c2[nH]nc3ncc(-c4ccc(C)cc4)nc23)cc1F | 13µM*
O=C(Nc1ccc(F)cc1)C1CCCN(c2ncnc3c2nc2n3CCCCC2)C1 (stereo not drawn) | -20%
Cc1ccc(S(=O)(=O)c2nnn3c2nc(N2CCC(C)CC2)c2cc(Cl)ccc23)cc1C | 11µM*
SMILES | Pf Dd2 inh
COc1cccc(C(=O)N2CC(c3nnc(C(C)C)o3)C3(CCOCC3)C2)c1OC (stereo not drawn) | -16%
CN1C(=O)C2(CCN(C(=O)Nc3ccccc3F)C2)c2ccccc21 (stereo not drawn) | i
COc1ccc(C(=O)N2CCC(c3noc(-c4cnccn4)n3)C2)cn1 (stereo not drawn) | i[5.79 µM]
CCN1CCN(C(=O)C2CCCCC(=O)N2)CC1 (stereo not drawn) | 6%
CC1=C[C@@H](CN2CCCCC2)[C@H](C(C)C)C[C@H]1Cc1nnc(-c2cncn2C)o1 | 7.9µM*
NC(=O)[C@H](CC1CCCCC1)NC(=O)[C@H]1CN(C(=O)C2CCNCC2)CCN1C(=O)NC1CCCCC1 | -22%
O=C(N[C@@H]1CN(Cc2ccc(F)cc2F)C[C@H]1CO)c1ccccc1 | 10µM*
CCOc1ccc(C2NC(=O)N(CC(=O)N3CCC(C)CC3)C3=C2C(=O)OC3)cc1 (stereo not drawn) | i
Cc1cc2nc3n(c(=O)c2n1CC(=O)NCCC1=CCCCC1)CCC3 | i
CCc1cccc(-n2c(=O)c3cccnc3n2CC(=O)Nc2ccccc2C(=O)OC)c1 | 49%[5.79 µM]
CCCNC(=O)N1CCOc2ccc(CN3CCc4ccccc4C3)cc2C1 | -15%
O=C(Nc1cccc(Cl)c1)C1=NO[C@@H]2CN(CCc3ccccc3)C[C@H]12 | 19%[44.1 µM]
Cc1ccc2nc(-c3ccc(O)cc3)c(Nc3ccc4c(c3)OCCO4)n2c1 | -5%
COc1ccccc1-c1nc2c(c(SCC(=O)Nc3c(C)cc(C)cc3C)n1)Cc1c(CO)cnc(C)c1O2 | -16%
Clc1ccc(-c2cnc([C@@H]3COCCN3Cc3ccccc3)[nH]2)s1 | i
COC[C@@H]1CN(S(=O)(=O)c2cccc(C)c2)C[C@H]1c1nc(C)no1 | -2%
CC(=O)c1ccc(NC(=O)N[C@@H]2C=C(C(=O)NCCC(N)=O)C[C@@H](O)[C@@H]2O)cc1 | -24%[44.1 µM]
Oc1ccccc1CN1C[C@H](O)C[C@H]1c1nc(-c2ccncc2)no1 | -8%[44.1 µM]
COc1ccc(C2(C(=O)N3CCC(C(=O)N4CCCCCCNC(=O)CC4)CC3)CC2)cc1 | 4%
CCCn1c(C)cnc1CC1CCN(C(=O)CC(C)C)C1 (stereo not drawn) | i
CCN(C(=O)CSc1nc2ccccc2[nH]1)c1ccccc1 | 41%[5.79 µM]
